Laboratory results as given in ChEMBL document CHEMBL3988442, “University of Dundee, Small-Polar-MMV Screening Library” (2021).
For some of these results: Results with a measured potency or affinity are listed apart.

Key:
Parameters in all cases: scale not given: direction of the effect not stated beside the values
[1] = biological target: Protein translocase subunit SecA (Escherichia coli (strain K12)) (UniProt P10408); assay: Assay to Identify E. coli SecA ATPase Inhibitors; assay type: functional; details: 30 µM
Protein translocase subunit SecA (Escherichia coli (strain K12)), sequence (P10408 whole entry): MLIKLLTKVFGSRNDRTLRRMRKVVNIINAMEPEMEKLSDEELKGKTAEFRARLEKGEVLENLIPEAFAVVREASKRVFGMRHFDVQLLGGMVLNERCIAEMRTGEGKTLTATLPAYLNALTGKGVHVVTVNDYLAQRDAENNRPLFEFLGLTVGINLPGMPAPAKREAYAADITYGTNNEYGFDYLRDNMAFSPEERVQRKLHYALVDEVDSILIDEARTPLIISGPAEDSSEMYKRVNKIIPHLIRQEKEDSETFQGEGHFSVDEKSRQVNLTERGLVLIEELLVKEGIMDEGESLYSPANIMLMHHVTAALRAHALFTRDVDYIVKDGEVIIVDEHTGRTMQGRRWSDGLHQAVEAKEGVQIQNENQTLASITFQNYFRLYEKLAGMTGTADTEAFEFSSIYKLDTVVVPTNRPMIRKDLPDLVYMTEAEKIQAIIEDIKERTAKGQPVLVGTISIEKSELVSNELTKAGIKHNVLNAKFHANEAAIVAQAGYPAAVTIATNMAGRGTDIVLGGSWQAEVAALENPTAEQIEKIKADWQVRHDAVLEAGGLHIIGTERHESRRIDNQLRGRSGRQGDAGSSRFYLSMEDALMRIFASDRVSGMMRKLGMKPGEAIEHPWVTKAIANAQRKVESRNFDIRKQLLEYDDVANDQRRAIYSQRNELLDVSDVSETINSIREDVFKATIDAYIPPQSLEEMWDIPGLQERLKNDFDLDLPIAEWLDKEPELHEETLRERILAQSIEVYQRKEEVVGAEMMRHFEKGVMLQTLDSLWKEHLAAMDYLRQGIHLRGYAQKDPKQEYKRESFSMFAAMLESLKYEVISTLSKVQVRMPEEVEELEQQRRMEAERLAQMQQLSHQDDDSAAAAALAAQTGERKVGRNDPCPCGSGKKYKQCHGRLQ

[2] = biological target: T1, Ubiquitin-activating enzyme e1, putative (Leishmania donovani (strain BPK282A1)) (UniProt E9BSI1); assay: Leishmania donovani Ubiquitin Activating Enzyme (LdE1); assay type: functional; details: 30 µM
T1 sequence (whole entry): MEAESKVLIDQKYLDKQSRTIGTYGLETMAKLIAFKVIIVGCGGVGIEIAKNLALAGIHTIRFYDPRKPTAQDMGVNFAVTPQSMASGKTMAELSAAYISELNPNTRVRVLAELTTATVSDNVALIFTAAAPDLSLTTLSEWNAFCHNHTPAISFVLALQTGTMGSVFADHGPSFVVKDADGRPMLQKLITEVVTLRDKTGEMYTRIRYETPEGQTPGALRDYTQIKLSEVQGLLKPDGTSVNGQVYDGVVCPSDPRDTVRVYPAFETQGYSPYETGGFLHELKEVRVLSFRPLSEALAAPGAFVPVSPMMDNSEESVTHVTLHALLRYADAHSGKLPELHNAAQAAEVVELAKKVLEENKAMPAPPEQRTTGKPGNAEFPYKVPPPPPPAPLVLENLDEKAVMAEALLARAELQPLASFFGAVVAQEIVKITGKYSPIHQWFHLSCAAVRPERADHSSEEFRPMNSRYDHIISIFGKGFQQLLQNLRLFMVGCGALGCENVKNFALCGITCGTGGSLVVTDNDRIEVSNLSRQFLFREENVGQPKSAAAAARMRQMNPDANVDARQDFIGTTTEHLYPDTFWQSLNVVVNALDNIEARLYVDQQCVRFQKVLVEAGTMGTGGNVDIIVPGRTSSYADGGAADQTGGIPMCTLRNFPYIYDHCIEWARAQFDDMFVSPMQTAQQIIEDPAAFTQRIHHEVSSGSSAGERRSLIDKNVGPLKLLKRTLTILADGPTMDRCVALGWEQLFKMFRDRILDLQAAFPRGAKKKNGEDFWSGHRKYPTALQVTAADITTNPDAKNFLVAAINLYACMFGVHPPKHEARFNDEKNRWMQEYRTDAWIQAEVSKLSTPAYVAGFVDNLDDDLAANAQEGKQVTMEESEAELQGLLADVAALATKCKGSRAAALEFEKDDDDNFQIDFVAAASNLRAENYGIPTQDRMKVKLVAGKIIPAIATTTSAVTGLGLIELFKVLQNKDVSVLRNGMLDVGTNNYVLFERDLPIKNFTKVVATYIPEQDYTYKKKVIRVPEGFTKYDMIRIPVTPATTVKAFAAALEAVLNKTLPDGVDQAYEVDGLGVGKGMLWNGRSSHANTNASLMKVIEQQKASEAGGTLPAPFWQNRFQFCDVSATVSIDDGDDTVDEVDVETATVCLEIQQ

[3] = biological target: AMP-activated protein kinase, AMPK (Homo sapiens) (UniProt P54646+O43741+P54619+Q9UGJ0+Q9Y478+Q13131+Q9UGI9); assay: AMP-dependent Kinase enzyme assay. An in vitro enzyme assay that detects ADP turnover that is directly proportional to AMPK activity. This uses naive AMPK that is activated during the assay with MK-8722; assay type: functional; details: 30 µM
[4] = biological target: Sialic acid-binding Ig-like lectin 9 (Homo sapiens) (UniProt Q9Y336); assay: Hs-Siglec9 ALPHAscreen SOP 20170721; details: 10 µM
Sialic acid-binding Ig-like lectin 9 (Homo sapiens), sequence (Q9Y336 whole entry): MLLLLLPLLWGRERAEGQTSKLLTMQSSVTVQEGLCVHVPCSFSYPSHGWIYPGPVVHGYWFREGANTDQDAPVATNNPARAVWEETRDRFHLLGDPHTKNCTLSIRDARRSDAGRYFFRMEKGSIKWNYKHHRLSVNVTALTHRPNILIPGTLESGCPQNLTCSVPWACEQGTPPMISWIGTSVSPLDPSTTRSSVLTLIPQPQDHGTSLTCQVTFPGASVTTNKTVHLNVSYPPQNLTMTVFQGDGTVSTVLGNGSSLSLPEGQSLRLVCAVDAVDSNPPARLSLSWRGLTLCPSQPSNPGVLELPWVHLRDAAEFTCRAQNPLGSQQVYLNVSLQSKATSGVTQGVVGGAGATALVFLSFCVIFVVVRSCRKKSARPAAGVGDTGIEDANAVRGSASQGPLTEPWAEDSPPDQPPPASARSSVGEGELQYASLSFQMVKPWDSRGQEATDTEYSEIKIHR

[5] = tested on: Trypanosoma cruzi; assay: Trypanosoma cruzi phosphomannomutase and mannose-1-phosphate guanylyltransferase assay; assay type: functional; details: 10 µM
[6] = biological target: T2, Arginase-2, mitochondrial (Homo sapiens) (UniProt P78540); assay: in vitro enzyme assay to detect the production of urea directly proportional to the activity of Arginase II; assay type: functional; details: 33.3 µM; also: in the data most compounds retested in dose-response had high values
T2 sequence (whole entry): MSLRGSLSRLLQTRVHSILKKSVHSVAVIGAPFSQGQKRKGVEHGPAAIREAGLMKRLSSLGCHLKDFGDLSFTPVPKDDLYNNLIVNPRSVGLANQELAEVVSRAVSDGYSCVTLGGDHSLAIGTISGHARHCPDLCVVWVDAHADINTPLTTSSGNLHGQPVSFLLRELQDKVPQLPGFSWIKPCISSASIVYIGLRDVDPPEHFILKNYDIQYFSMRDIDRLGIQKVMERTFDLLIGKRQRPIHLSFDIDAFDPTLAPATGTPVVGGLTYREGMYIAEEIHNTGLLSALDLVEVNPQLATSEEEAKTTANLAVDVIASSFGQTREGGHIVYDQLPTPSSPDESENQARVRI

[7] = biological target: T3, Proteasome subunit beta (Trypanosoma cruzi) (UniProt O96673); assay: Trypanosoma cruzi proteasome chymotrypsin-like activity (TcProtChymo) assay.; also: in the data most compounds retested in dose-response had high values; assay type: functional; details: 9.37 µM
T3 sequence (whole entry): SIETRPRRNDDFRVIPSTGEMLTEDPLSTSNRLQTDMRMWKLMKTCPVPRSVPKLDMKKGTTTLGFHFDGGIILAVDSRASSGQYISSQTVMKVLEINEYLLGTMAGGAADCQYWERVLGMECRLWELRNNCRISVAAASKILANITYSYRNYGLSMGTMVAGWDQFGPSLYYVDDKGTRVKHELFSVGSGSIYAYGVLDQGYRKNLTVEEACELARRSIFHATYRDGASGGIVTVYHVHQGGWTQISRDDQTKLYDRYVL

[8] = species on record: Homo sapiens; assay: To identify inhibition of the IFN signalling (Jak-Stat) pathway via expression of an eGFP reporter gene under the control of an IFN-stimulated response element (ISRE) containing MxA promoter.; assay type: functional; details: 30 µM
[9] = biological target: T4, Tyrosyl-tRNA synthetase, putative (Trypanosoma cruzi (strain CL Brener)) (UniProt Q4DSP6); assay: Trypanosoma cruzi tyrosyl tRNA synthetase (TcYRS) _High Tyrosine SOP; assay type: functional; details: 30 µM; also: in the data most compounds retested in dose-response had high values
T4 sequence (whole entry): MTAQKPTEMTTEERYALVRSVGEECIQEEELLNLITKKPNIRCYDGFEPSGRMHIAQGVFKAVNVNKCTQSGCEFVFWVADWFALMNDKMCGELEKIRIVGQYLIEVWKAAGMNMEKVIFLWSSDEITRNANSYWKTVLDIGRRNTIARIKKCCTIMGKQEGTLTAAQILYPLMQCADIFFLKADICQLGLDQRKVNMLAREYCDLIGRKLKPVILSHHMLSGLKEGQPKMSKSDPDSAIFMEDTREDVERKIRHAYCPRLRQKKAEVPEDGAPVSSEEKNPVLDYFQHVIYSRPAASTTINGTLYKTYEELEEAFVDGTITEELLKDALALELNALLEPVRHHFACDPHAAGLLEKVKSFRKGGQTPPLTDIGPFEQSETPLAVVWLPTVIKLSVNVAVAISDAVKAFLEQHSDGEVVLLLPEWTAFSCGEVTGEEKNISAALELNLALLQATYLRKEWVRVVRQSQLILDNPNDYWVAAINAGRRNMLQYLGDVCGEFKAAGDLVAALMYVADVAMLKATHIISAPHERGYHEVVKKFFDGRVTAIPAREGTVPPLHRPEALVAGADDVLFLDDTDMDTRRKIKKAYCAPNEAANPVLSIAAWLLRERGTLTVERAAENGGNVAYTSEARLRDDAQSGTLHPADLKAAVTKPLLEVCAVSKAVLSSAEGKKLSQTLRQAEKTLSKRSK

[10] = biological target: T4, Tyrosyl-tRNA synthetase, putative (Trypanosoma cruzi (strain CL Brener)); assay: Trypanosoma cruzi tyrosyl tRNA synthetase (TcYRS) SOP; assay type: functional; details: 30 µM
[11] = biological target: Chromo domain-containing protein 1 (Saccharomyces cerevisiae (strain ATCC 204508 / S288c) (Baker's yeast)) (UniProt P32657); assay: ScCHD-1 Enzyme Inhibition Assay; assay type: functional; details: 30 µM; also: in the data most compounds retested in dose-response had high values
Chromo domain-containing protein 1 (Saccharomyces cerevisiae (strain ATCC 204508 / S288c) (Baker's yeast)), sequence (P32657 whole entry, the tested form may be a part): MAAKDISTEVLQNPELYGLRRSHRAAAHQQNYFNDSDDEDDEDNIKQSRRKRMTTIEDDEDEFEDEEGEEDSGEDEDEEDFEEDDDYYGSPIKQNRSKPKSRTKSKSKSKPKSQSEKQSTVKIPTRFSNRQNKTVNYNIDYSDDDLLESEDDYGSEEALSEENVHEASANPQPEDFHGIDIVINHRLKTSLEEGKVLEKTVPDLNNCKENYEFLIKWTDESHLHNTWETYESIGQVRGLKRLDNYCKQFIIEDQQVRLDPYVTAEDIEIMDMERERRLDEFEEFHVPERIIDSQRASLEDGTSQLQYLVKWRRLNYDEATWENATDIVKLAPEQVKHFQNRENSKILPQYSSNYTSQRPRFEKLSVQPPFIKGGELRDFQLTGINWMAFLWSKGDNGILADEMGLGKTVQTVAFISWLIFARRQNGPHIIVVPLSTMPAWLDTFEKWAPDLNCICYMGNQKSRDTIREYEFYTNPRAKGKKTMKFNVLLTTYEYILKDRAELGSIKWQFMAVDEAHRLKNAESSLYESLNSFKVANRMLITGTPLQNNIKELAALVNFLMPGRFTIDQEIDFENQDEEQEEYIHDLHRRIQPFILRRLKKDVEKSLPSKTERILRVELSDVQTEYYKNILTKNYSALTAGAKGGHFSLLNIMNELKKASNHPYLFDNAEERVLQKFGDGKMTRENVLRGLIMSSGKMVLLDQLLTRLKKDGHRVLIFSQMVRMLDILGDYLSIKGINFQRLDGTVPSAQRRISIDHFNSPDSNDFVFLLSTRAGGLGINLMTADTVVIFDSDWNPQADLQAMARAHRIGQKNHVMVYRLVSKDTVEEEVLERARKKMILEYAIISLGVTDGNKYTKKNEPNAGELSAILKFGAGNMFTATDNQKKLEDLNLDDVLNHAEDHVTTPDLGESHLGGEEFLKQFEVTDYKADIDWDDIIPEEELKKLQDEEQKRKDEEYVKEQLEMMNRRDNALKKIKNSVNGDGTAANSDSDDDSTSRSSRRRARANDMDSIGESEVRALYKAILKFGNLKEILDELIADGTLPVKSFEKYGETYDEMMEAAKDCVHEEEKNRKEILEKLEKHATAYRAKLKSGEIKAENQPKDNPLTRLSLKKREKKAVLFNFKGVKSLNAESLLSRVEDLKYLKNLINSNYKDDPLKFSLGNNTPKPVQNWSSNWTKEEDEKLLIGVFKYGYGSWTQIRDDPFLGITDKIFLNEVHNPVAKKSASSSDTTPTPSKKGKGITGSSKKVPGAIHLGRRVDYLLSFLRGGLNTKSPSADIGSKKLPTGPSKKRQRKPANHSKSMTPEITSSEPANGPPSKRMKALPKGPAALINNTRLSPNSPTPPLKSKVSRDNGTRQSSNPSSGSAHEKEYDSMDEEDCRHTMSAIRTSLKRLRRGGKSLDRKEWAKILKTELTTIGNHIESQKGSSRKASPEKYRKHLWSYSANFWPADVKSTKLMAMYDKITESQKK

SMILES | Percent Effect [1] | Percent Effect [2] | Percent Effect [3] | Percent Effect [4] | Percent Effect [5] | Percent Effect [6] | Percent Effect [7] | Percent Effect [8] | Percent Effect [9] | Percent Effect [10] | Percent Effect [11]
CCN1CCN(S(=O)(=O)c2cc(C)c(Cl)cc2Cl)CC1 | -6.87% | -2.6% | 4.8% | 4.35% | -2.85% | 1.38% | -0.166% | 13.9% | -3.23% | -6.17% | 4.8%
O=C(CCc1ccccc1)N1CCC(N2CCNC2=O)CC1 | -4.14% | 7.79% | 3.48% | -3.35% | -4.6% | 1.47% | 6.06% | 15.5% | 3.81% | 14.1% | -13.9%
CN(CCn1nc2ccccn2c1=O)CC(=O)N1CCCC1 | -5.53% | 0% | 6.84% | 5.95% | -6.33% | 3.55% | 11.6% | 15.5% | 3.19% | 2.6% | 29.3%
N#Cc1cccnc1N1CCC2(CCCN(C3CCOCC3)C2=O)C1 (stereo unspecified) | -3.31% | 5.48% | 0.329% | 1.41% | 2.58% | -3.99% | 8.82% | 7.98% | 1.04% | 1.24% | -4.64%
Cc1cc(C)cc(NS(=O)(=O)c2cc3c(c(C(=O)O)c2)OCCO3)c1 | -4.74% | 6.33% | -7.57% | 3.67% | 0.308% | -5.38% | 15.4% | 2.08% | -10.4% | -5.06% | -26.1%
Cc1nc(CN2C(=O)COC3(CCN(Cc4nccs4)CC3)C2C)cs1 (stereo unspecified) | -1.57% | 0% | -5.34% | 5.68% | 4.56% | -4.39% | 2.48% | -3.19% | 6.25% | 13.6% | -5.58%
CC(C)C(Sc1nnc(C2CC2)n1C1CC1)C(=O)NCc1cccnc1 (stereo unspecified) | 1.83% | -2.6% | -2.77% | 5.12% | 5.24% | -1.42% | 3.21% | -24.2% | 5.83% | 12.2% | -8.74%
CCCc1nc(CN2CCOC(CNc3cccnn3)C2)cs1 (stereo unspecified) | -3.31% | 2.7% | -3.87% | 5.09% | -0.849% | -5.61% | 10.3% | 7.16% | 14.3% | 30.9% | -7.47%
O=C(CCc1cscn1)NS(=O)(=O)c1ccc2c(c1)CCC2 | -5.7% | 15.3% | -13.9% | 36.9% | 7.29% | 22.5% | 3.33% | 5.07% | 3.16% | 15.4% | -4.74%
CN(Cc1ccc(OC(F)F)cc1)C(=O)CS(=O)(=O)c1ccc(Cl)cc1 | -4.93% | -2.7% | -0.333% | 6.3% | 8.49% | -1.91% | 0.345% | 3.29% | -5.82% | 0% | -1.75%
CNC(=O)CS(=O)(=O)Cc1coc(-c2ccc(F)cc2)n1 | -2.82% | 5.41% | -2.17% | 1.48% | 3.67% | 2.38% | 7.59% | -3.27% | 5.82% | 12.2% | -1.98%
